This is an account of results in PubChem BioAssay (NCATS).

Assay [1] is described as follows: Cell Viability - SK-N-SH (AID 435; calls by dose curve;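 note: potency is the fitted concentration of half-maximal effect; compound exposure lasted 40 h at 37 °C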). To be noted: SK-N-SH neuroblastoma cell viability qHTS. The method, boiled down:
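SK-N-SH human neuroblastoma cells (1500/well) were exposed to compounds in complete medium for 40 h at 37 °C, and intracellular ATP was then measured by CellTiter-Glo luminescence. AC50 was taken from Hill fits, normalized to DMSO and 100 uM tamoxifen.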
(In general: In qHTS, concentration-response curves come from the screen itself.)

The nature of assay [2]: Cell Viability - Renal Proximal Tubule (AID 545). Note: nearly all actives have a fitted effect of over 40% in size. To be noted: renal proximal tubule cells viability; series mostly up to 91.7 µM. The method, boiled down:
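Primary rat renal proximal tubule cells (1000/well) were treated with compounds for 40 hr at 37 °C in complete medium. Intracellular ATP was measured by CellTiter-Glo luminescence, and AC50 values came from Hill-equation fits of concentration-response data.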

Assay [3] can be described thus: Cellular Toxicity (caspase-3) Jurkat (AID 655).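 Note: cells exposed to compound for 16 h at 37 °C before reading.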 To be noted: Jurkat caspase-3 activation, luminescence; caspase-3 activation: at 92.2 µM (top of the series), DMSO = 0%, tamoxifen = 100%. The method, boiled down:
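Jurkat cells (5000/well) in complete medium were treated with compounds for 16 hr at 37 °C, then Caspase-Glo 3/7 luminescence was read after 20 min at room temperature. Data normalized to DMSO (basal) and 100 uM tamoxifen (100%); AC50 from Hill fit.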

A short description of assay [4]: Cellular Toxicity (caspase-3) SHSY5Y (AID 657). To be noted: SH-SY5Y caspase-3 activation, DMSO zero, 10 µM staurosporine = 100%; series mostly up to 91.7 µM. Summed up: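 SH-SY5Y human neuroblastoma cells (1500/well) were treated with compounds for 16 h at 37 °C, then Caspase-Glo 3/7 luminescence was read after 1 h at room temperature. Data normalized to DMSO and 10 uM staurosporine; AC50 from Hill fits.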

A short description of assay [5]: Cellular Toxicity (caspase-3) BJ (AID 658). To be noted: BJ fibroblasts, luminescence, normalized: DMSO 0%, staurosporine 100%; series mostly up to 91.7 µM. Summed up: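 Caspase-Glo 3/7 luminescence, read 1 hr after reagent at room temperature, in normal BJ fibroblasts exposed 16 hours at 37 °C. AC50 values from Hill-equation concentration-response, scaled between DMSO basal and 10 uM staurosporine as 100%.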

Assay [6] is described as follows: Cellular Toxicity (caspase-3) N2a (AID 665).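 Note: compound exposure lasted 16 h at 37 °C before readout.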 To be noted: N2a cells, luminescence, normalized: DMSO 0%, 10 µM staurosporine 100%; series mostly up to 92.2 µM. Summed up: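 Caspase-3/7 activation measured as luminescence from Caspase-Glo reagent (1 h, room temperature) after 16 h compound exposure of mouse N2a cells. AC50 values from Hill-equation concentration-response, scaled between DMSO and 10 uM staurosporine.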

Assay [7] can be described thus: Cellular Toxicity (caspase-3) Renal Proximal Tubule (AID 667).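 Note: cells exposed to compound for 16 hours at 37 °C before detection.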 To be noted: renal proximal tubule cells; series mostly up to 91.7 µM. Summed up:
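Primary rat proximal tubule cells, 1000/well, 5 h plating at 37 °C, then compound 16 h at 37 °C. Caspase-Glo 3/7 reagent, 1 h RT, luminescence. Normalized to DMSO (basal) and 10 uM staurosporine (100%); Hill-fit AC50.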

Assay [8] concerns the target Cytochrome P450 3A4 (Homo sapiens) (UniProt P08684). The experiment in a line: qHTS Assay for Inhibitors and Substrates of Cytochrome P450 3A4 (AID 884). Note: nearly all actives have a fitted effect of over 50% in size. Note: potency is the fitted concentration of half-maximal effect. To be noted: recombinant CYP3A4, Luciferin-PPXE luminescence; series mostly up to 57.1 µM. The method, boiled down: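 Luminescent readout of luciferin produced by CYP3A4 (20 nM) dealkylation of Luciferin-PPXE, 25 uM (its KM). NADPH-driven reaction ran 60 min at RT after 10 min compound preincubation; data scaled to 57 uM ketoconazole as 100% inhibition.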

The nature of assay [9]: MultiTox-Fluor Cytotoxicity Assay - LYMP1-001 - Dead Cells (AID 946).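 Note: 0% = DMSO and 100% = tetraoctylammonium bromide.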 To be noted: LYMP1-001 lymphoblastoid cells, dead-cell protease fluorescence; series mostly up to 92.2 µM. The method, boiled down:
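AC50 from Hill fit of concentration-response; data normalized to DMSO (basal) and 15 uM tetraoctylammonium bromide (100%). LYMP1-001 lymphoblastoid cells, 2500/well, 16 hr compound at 37 C; dead-cell protease fluorescence, Ex/Em 485/520.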

Assay [10] in a line: Cell Viability - LYMP1-002 - Assay at 16 hr (AID 948).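 Note: 0% = DMSO alone and full effect = 92 µM tetraoctylammonium bromide.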 To be noted: LYMP1-002 lymphoblastoid cell viability; series mostly up to 92.2 µM. Summed up: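 Human lymphoblastoid cells (LYMP1-002), 2500/well, were preincubated 5 hr at 37 C, then exposed to compounds for 16 hr at 37 C in complete medium. Cellular ATP was read by CellTiter-Glo luminescence after 30 min at room temperature; AC50 from Hill fits.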

Assay [11] is described as follows: MultiTox-Fluor Cytotoxicity Assay - LYMP1-003 - Dead Cells (AID 961).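 Note: 0% = DMSO and 100% = tetraoctylammonium bromide; nearly all actives have a fitted effect of over 70% in size.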 To be noted: LYMP1-003 lymphoblastoid cells, dead-cell protease fluorescence; series mostly up to 92.2 µM. The method, boiled down:
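Human lymphoblastoid LYMP1-003 cells (2500/well) were treated with compounds for 16 hr at 37 C in complete medium. Dead-cell protease release was read by bis-AAF-R110 fluorescence (Ex/Em 485/520). AC50 came from Hill fits, normalized to DMSO and 15 uM tetraoctylammonium bromide.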

Assay [12] can be described thus: Cell Viability - LYMP1-003 - Assay at 24 hr (AID 963).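 Note: plate controls were DMSO only for no effect and tetraoctylammonium bromide positive control for full effect.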 To be noted: LYMP1-003 lymphoblastoid cell viability; series mostly up to 92.2 µM. Summed up:
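Concentration-response qHTS: ATP loss measured by CellTiter-Glo luminescence after 24 h compound exposure at 37 C. Cells were LYMP1-003 human lymphoblastoid, 2500 per well. AC50 derived via standard Hill equation modeling.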

Assay [13] can be described thus: Cell Viability - LYMP2-003 (AID 965).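 Note: cells exposed to compounds for 24 h before reading; 0% = DMSO only and full effect = 92 µM tetraoctylammonium bromide; nearly all actives have a fitted effect of over 50% in size.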 To be noted: LYMP2-003 lymphoblastoid cell viability; series mostly up to 92.2 µM. The method, boiled down:
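Human lymphoblastoid cells (2500/well) were pre-incubated 5 hr at 37 C, then exposed to compounds over a concentration range for 24 hr at 37 C. Intracellular ATP was read by CellTiter-Glo luminescence; AC50 came from Hill-equation fits.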

Assay [14] in a line: Cell Viability - LYMP2-015 (AID 971).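 Note: 0% = DMSO only and full effect = 92 µM tetraoctylammonium bromide; nearly all actives have a fitted effect of over 55% in size.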 To be noted: LYMP2-015 lymphoblastoid cell viability; series mostly up to 92.2 µM. Summed up:
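Cytotoxicity readout: decrease in intracellular ATP (CellTiter-Glo luminescence) in 2500 LYMP2-015 lymphoblastoid cells/well after 24 h compound exposure at 37 C. Concentration-response data fitted with the standard Hill equation to give AC50.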

Assay [15] in a line: Cell Viability - LYMP1-002 - Assay at 24 hr (AID 993). Note: % is set by controls: 0 for no effect and ±100 for the full control effect. To be noted: LYMP1-002 lymphoblastoid cells viability; series mostly up to 92.2 µM. The method, boiled down:
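qHTS cytotoxicity at 24 h: CellTiter-Glo ATP luminescence in lymphoblastoid line LYMP1-002 incubated with compound at 37 °C. Concentration-response modeled with the Hill equation for AC50; tetraoctylammonium bromide served as positive control.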

Assay [16] is described as follows: Cell Viability - LYMP1-002 - Assay at 40 hr (AID 994).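 Note: 0% = DMSO only and full inhibition = 92 µM tetraoctylammonium bromide; nearly all actives have a fitted effect of over 60% in size.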 To be noted: LYMP1-002 lymphoblastoid cell viability; series mostly up to 92.2 µM. The method, boiled down:
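Cytotoxicity was read as loss of cellular ATP (CellTiter-Glo luminescence) after 40 hr compound exposure at 37 C of 2500 LYMP1-002 lymphoblastoid cells per well. Concentration-response data were fitted with the standard Hill equation to give AC50.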

The target of assay [17] is Peroxisome proliferator-activated receptor alpha (Homo sapiens) (UniProt Q07869). The assay can be described thus: qHTS assay for small molecule agonists of the peroxisome proliferator-activated receptor alpha (PPARalpha) signaling pathway (AID 651778). Note: % of control where 0% means no effect. To be noted: PathHunter PPARalpha complementation, chemiluminescence, 6 h; hits give high values. Summed up:
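Chemiluminescence from complemented enzyme reported PPARalpha activation in cells after 6 hr of compound treatment at 37 C. The detection reagent was incubated for 60 min at room temperature, and compounds were scored as agonists.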

The nature of assay [18]: qHTS assay for cell viability of HEK293 cells (AID 743288). Note: % is set by controls: 0 for no effect and ±100 for the full control effect; nearly all actives have a fitted effect of over 50% in size. To be noted: ATP luminescence (CellTiter-Glo), 18 h, hits give low values. The method, boiled down:
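After 18 h compound exposure at 37 C, parental HEK293 cells (2,000/well) are lysed with CellTiter-Glo and luminescence is read following 30 min at room temperature.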

Assay [19] can be described thus: qHTS assay for cell viability of the p53RE-bla HCT-116 cell line (AID 743292). Note: % is set by controls: 0 for no effect and ±100 for the full control effect; nearly all actives have a fitted effect of over 55% in size. To be noted: p53RE-bla HCT-116 viability, ATP luminescence, 16 h; series mostly up to 95 µM. The method, boiled down:
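Intracellular ATP of p53RE-bla HCT-116 cells measured by luciferase luminescence following 16 h compound incubation at 37 C; DMSO-only wells served as vehicle controls.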

Assay [20] has as its target Nuclear receptor subfamily 1 group I member 2 (Rattus norvegicus) (UniProt Q9R1A7). The experiment in a line: qHTS assay for small molecule activators of the rat pregnane X receptor (rPXR) signaling pathway (AID 651751; call rule not given here; note: 0% is about no effect). To be noted: rPXR reporter cells, luciferase (One-Glo), 24 h.

A number with no mark means an inactive call. Inconclusive results are not listed. The source made the active and inactive calls. Unless noted, calls come from the whole dose curve; as a rule, active = well fitted curve in the direction sought with a large enough effect; inconclusive = small, poorly fitted or top-dose-only effect, or another doubt; inactive = no such curve, though single readings can be large; an effect the other way counts as inactive or inconclusive. Some results are limits rather than exact numbers.

Sequence of Nuclear receptor subfamily 1 group I member 2 (Rattus norvegicus) (Q9R1A7 whole entry, looked up): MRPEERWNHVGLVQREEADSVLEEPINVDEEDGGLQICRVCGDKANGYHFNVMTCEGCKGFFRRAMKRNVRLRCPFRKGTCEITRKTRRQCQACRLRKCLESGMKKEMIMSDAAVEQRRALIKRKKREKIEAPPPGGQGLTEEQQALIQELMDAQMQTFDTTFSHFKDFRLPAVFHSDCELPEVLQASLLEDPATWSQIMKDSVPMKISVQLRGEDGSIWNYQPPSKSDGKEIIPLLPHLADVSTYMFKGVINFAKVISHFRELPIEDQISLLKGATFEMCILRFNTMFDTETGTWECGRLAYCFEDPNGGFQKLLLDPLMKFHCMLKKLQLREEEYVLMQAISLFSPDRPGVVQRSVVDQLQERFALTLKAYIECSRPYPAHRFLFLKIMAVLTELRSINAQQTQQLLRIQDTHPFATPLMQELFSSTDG
Sequence of Cytochrome P450 3A4 (Homo sapiens) (P08684 whole entry, looked up): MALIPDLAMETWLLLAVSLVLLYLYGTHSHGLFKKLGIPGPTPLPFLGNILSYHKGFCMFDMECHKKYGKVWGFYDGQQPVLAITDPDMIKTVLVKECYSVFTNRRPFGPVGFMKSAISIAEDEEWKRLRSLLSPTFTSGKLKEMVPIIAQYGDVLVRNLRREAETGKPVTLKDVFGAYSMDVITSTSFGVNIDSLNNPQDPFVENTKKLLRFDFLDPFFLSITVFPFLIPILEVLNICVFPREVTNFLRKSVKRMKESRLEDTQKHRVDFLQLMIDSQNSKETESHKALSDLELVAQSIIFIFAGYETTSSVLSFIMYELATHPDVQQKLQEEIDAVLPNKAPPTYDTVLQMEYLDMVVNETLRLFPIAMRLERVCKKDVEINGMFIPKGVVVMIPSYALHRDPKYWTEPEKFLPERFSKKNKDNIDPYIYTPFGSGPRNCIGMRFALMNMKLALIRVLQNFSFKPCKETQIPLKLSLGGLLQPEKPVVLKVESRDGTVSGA
Sequence of Peroxisome proliferator-activated receptor alpha (Homo sapiens) (Q07869 whole entry, looked up): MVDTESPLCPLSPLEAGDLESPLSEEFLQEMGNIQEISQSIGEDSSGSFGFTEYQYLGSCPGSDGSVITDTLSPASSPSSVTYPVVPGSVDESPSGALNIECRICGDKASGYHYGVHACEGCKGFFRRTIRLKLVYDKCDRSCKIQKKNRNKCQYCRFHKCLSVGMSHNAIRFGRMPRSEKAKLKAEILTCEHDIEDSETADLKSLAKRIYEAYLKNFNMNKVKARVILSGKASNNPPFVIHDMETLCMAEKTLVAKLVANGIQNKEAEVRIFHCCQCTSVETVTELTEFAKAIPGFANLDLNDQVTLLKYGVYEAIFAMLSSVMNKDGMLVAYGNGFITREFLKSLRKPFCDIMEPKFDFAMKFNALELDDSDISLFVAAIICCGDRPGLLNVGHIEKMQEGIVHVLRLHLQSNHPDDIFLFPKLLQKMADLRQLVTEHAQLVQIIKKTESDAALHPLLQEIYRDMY

In the case of `CC(C)(Cl)Cl`, the Potency in [1] was greater than 92 µM. For the same compound, the result in assay [2], in assay [4], in assay [5], in assay [6], in assay [7] and in assay [9] was inactive. Further, the compound was classed as inactive in assay [10] and in assay [12]. Besides, the caspase-3 activation in assay [3] was -0.572%. In addition, the Potency entry in assay [8], in assay [11], in assay [13], in [14], in assay [15] and in [16] was “inactive” each time. Moreover, the Potency entry in [19] was “inactive”. The figures for the max response in [17], in assay [18] and in [20] were -2.59%, 1.9% and -1.57%, respectively.

Regarding `O=C(O)c1cc(Cl)ccc1Cl`, the Potency in assay [1] is greater than 92 µM. The compound was classed as inactive in [2], in assay [4], in assay [5], in assay [6], in assay [7] and in assay [9]. Besides, the call in [10] and in [12] was inactive. The caspase-3 activation in [3] was 0.232%. Further, the Potency result in assay [8], in assay [11], in assay [13], in assay [14], in [15] and in assay [16] was “inactive” in each case. For the same compound, in [19], the Potency entry is “inactive”. The max response is 5.32% in [17], -1.88% in assay [18] and -1.07% in assay [20].

In the case of `CC(C)C#N`, the Potency in [1] is greater than 92 µM. Further, the compound was classed as inactive in assay [2], in assay [4], in assay [5], in [6], in [7] and in assay [9]. For the same compound, the result in assay [10] and in [12] was inactive. For the same compound, in assay [3], the caspase-3 activation was -1.09%. Also, the Potency entry in assay [8], in assay [11], in assay [13], in assay [14], in assay [15] and in [16] was “inactive” in each case. Besides, the Potency result in assay [19] is “inactive”. For the same compound, the max response in assay [17] was 2.25%; in [18] it was 0.536%; in assay [20] it was 3.94%.

`Nc1ccc(Cc2ccc(N)c(Cl)c2)cc1Cl`: the Potency in assay [1] was greater than 92 µM; in assay [8] it was 5.01 µM (active). The caspase-3 activation in assay [3] is 25.3%. Moreover, the compound was called inactive in assay [4], in assay [5], in assay [6], in [7], in assay [9] and in assay [10]. The compound was classed as inactive in assay [12]. The Potency result in [11], in [13], in [14], in [15], in [16] and in assay [19] was “inactive” each time. Moreover, the max response was 2.66% in assay [17] and -12.3% in assay [18].

In the case of `O=[N+]([O-])CCO`, the Potency in assay [1] was greater than 92 µM. In addition, the compound was called inactive in assay [2], in assay [4], in assay [5], in assay [6], in assay [7] and in assay [9]. Moreover, the compound was called inactive in assay [10] and in assay [12]. In assay [3], the caspase-3 activation is -0.445%. The Potency entry in assay [8], in assay [11], in assay [13], in assay [14], in assay [15] and in [16] was “inactive” in each case. Moreover, the Potency result in assay [19] is “inactive”. In addition, the max response in assay [17] is -2.47%; in assay [18], -4.92%; in assay [20], 2.92%.
